ATXN2 expr inh – ATXN2 expression inhibition | Potency, µM (highest dose often 57 µM), hits mostly inhibitors | HEK-293 ATXN2-luciferase reporter, luminescence, 24 h | 360,000 compounds, 0.72% hits | AID 1745845; also: nearly all actives have a fitted effect of over 55% in size
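ATXN2-luciferase reporter cells (luciferase flanked by upstream and downstream ATXN2 gene portions) were treated 24 h at 37 °C with compounds at up to 57 uM. SteadyGlo luminescence gave expression; GF-AFC fluorescence gave viability.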
IL1B secr inh – inhibitors of inflammasome signaling (IL-1 beta secretion); activity change, % at 57.5 µM; 360,000 compounds, 4.7% hits; THP-1 LPS/ATP IL-1B secretion, AlphaLISA, 16 h; stronger effect = lower value; in the data active = activity change below about -50%; inconclusive = mostly about -30% to -49%
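Secreted IL-1B measured by AlphaLISA bead assay after 16 h compound exposure of THP-1 cells; compounds (final up to 57.5 uM) added 1 h before LPS (250 ng/mL) and ATP (1.25 mM) stimulation; lower signal means less secretion.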
S2 tox – reduces viability in counter-screen for ATXN expression inhibitors; AID 651635; Potency, µM (highest dose often 56.7 µM), hits mostly cytotoxic; 400,000 compounds, 0.49% hits; S2 cells (HEK-293 line with an ATXN2-luciferase reporter) viability, CellTiter-Fluor protease fluorescence, 24 h; also: nearly all actives have a fitted effect of over 40% in size
a7 integrin act – integrin-mediated muscular dystrophy alleviation activation. alpha7betagal myoblasts, beta-gal FDG fluorescence, 48 h. Potency, µM (titrated, usually from 38.3 µM), most hits filed as activators. 350,000 compounds, 0.064% hits. AID 624291; also: nearly all actives have a fitted effect of over 60% in size
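alpha7betagal+/- myoblasts (passage 13, 250/well) treated 48 h at 37C with compounds at 1:260 dilution of DMSO stock. Lysed, then beta-galactosidase activity read as FDG fluorescence (ex 480/em 540) after 30 min, with pre-read for autofluorescence.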
D3 ag – agonists of human D3 dopamine receptor. max activation, %. 410,000 compounds, 0.58% hits. P35462. D3R DiscoveRx beta-arrestin cells, luminescence, 90 min; in the data active = max activation above about 30%
Target sequence (P35462 whole entry, looked up): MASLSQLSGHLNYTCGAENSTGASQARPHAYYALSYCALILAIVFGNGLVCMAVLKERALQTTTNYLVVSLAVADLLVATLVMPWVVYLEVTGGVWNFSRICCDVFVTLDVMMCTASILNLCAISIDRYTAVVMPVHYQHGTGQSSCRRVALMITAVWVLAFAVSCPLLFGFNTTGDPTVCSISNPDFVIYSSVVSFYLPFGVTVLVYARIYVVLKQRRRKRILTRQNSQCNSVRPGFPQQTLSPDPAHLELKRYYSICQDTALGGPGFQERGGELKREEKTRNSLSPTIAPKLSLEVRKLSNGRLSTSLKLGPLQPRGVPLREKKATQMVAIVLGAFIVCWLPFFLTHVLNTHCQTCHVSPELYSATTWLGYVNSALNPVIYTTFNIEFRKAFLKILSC
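Cells at 1500/well, incubated overnight, then treated with pinned compounds (dopamine as control) for 90 min at 37 degrees C. DiscoveRx reagent added for 30 - 60 minutes at room temperature; luminescence read.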
D3 antag – D3 dopamine receptor (human) antagonism; 360,000 compounds, 2.5% hits; D3R cells, DiscoveRx beta-arrestin luminescence, antagonist mode; stronger effect = lower value; max response, negative = inhibition, %; P35462; in the data active = max response below about -50%; inconclusive = no clear call, values can overlap the other calls
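Cells plated overnight at 1500 cells/well, then exposed to library compounds with dopamine controls for 90 minutes at 37 degrees C. DiscoveRx reagent added for 30–60 minutes at room temperature; luminescence read, quantitative HTS format.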
Numbers stand for hits; . = inactive; ? = inconclusive; / = no result given; [ ] = another dose, or the depositor's remark. An excerpt weighted towards active compounds, which were near 7% of everything screened. Unless noted, calls follow the shape of the dose curve; as a rule, active = well fitted curve in the direction sought with a large enough effect; inconclusive = small, poorly fitted or top-dose-only effect, or another doubt; inactive = no such curve, though single readings can be large; an effect the other way counts as inactive or inconclusive.

SMILES	ATXN2 expr inh	IL1B secr inh	S2 tox	a7 integrin act	D3 ag	D3 antag
COc1ccc(S(=O)(=O)N2CC(C)N(C(=O)N3CCOCC3)C2)cc1 (stereo not drawn)	.	.	.	.	.	.
COc1ccc(CNCCC(c2ccc(OC(C)C)cc2)c2ccccc2OC)cc1OC (stereo not drawn)	.	/	.	.	.	?
COc1ccc(NC(=O)c2coc3ccccc23)cc1OC	.	?	.	.	.	-67
NC(=O)CC(NC(=O)c1ccccc1)c1ccc(N2CCC(Br)CC2)c([N+](=O)[O-])c1 (stereo not drawn)	.	.	?	.	.	.
CCOC(=O)c1c(NC(=O)c2ccc(N3C(=O)[C@@H]4[C@H](C3=O)[C@H]3C=C[C@@H]4C3)cc2)sc2c1CC(C)CC2 (stereo partly drawn)	.[11.3 µM]	-81.5	.	.	.	.
COc1ccc([C@H]2/C=C\CN(C(=O)C3CCCC3)[C@@H](C)C(=O)N2Cc2ccc(F)cc2)cc1	?	.	20µM	.	.	?
O=C(CC(SCc1ccco1)c1ccc(O)cc1)c1cccs1 (stereo not drawn)	.	-52	.	.	.	.
CC1CCCN(CCC(=O)Nc2ccc(Br)cc2)C1 (stereo not drawn)	.	.	.	.	.	-86
S=C(NCc1ccco1)N1CCN(c2nc(-c3ccc(Cl)cc3)cs2)CC1	?	-61	.	?	.	.
O=C(Nc1cccc(Cl)c1)c1ccc2c(c1)SC1=NS(=O)(=O)CCN12	?	-67	.	.	.	.
Cc1cccc(Nc2nc(N)nc(CCl)n2)c1	?	-106	?	.	.	.
N#Cc1cccc(N=c2ssnc2Cl)c1	.[11.3 µM]	.	?	.	.	.
CC(C)COc1ccc(C(=O)N(Cc2ccco2)C2CCS(=O)(=O)C2)cc1 (stereo not drawn)	.	.	.	.	.	.
Cc1nc(-c2ccc(C(F)(F)F)cc2)sc1C(=O)NN	16µM	.	.	.	.	?
CN(C)C(=O)NC1c2ccccc2-c2ccccc21	.	.	.	.	.	.
O=C(CN1CCN(c2ccccc2F)CC1)Nc1ccccc1F	.	.	.	.	.	-58
Cc1ccc(C)c(CSC2=NCCN2C(=O)Cc2ccc([N+](=O)[O-])cc2)c1	.	?	.	.	.	-61
Cc1ccc(-c2noc(-c3ccccc3NC(=O)C3CC(=O)N(c4ccccc4C)C3)n2)cc1 (stereo not drawn)	/	/	/	/	.	/
O=S(=O)(c1cc(Cl)ccc1Cl)N1CCc2ccccc21	/	.	.	.	.	.
COC(CN(C(=O)CCl)C(C(=O)NC1CCCCC1)c1ccc(Cl)cc1)OC (stereo not drawn)	.	?	?	.	.	.
COc1ccccc1C1=CC(=O)C[C@H](c2ccc3c(c2)OCO3)C1	.	.	.	.	.	.
O=C(/C=C/c1ccccc1)Nc1cccc(C(=O)NC2CC2)c1	.	-64	.	.	.	.
O=C(c1ccccc1)N1CCN(CCc2ccccc2)CC1	.	?	.	.	.	.
Cc1nc2scc(-c3ccccc3)c2c(=O)o1	.	.	.	.	.	.
CC(=O)Nc1ccc(S(=O)(=O)N2CCCC3CCCCC32)cc1 (stereo not drawn)	.	.	.	.	.	.
SMILES	ATXN2 expr inh	IL1B secr inh	S2 tox	a7 integrin act	D3 ag	D3 antag
O=C(NCCN1CCN(c2ccccc2)CC1)C1(S(=O)(=O)c2ccc(Cl)cc2)CC1	.	.	.	.	.	-53
CN1CCN(c2ccccc2NC(=O)c2ccc(N3CCCCC3)c([N+](=O)[O-])c2)CC1	.	-63	?	.	.	.
COCC(=O)N1CCCN(c2nc3c(C)cccc3cc2C#N)CC1	.	?	.	.	.	.
CCc1ccccc1NC(=O)CCN1C(=O)C2CC=CCC2C1=O (stereo not drawn)	.	.	.	.	.	.
CCOC(=O)c1c(NC(=O)Cn2cnc([N+](=O)[O-])n2)sc2c1CCC(C)C2 (stereo not drawn)	.	?	.	.	.	.
C#CCC(Cc1cnc2nc(N)nc(N)c2n1)c1ccc(C(=O)N[C@@H](CCC(=O)O)C(=O)O)cc1 (stereo partly drawn)	0.54µM	/	?	/	.	/
Cc1cccc(Nc2nc(N)nc(CN3CCN(c4ccccc4)CC3)n2)c1	.	.	.	.	.	.
CN1CCN(c2nc(N3CCN(CCO)CC3)nc3ccccc23)CC1	.	.	?	.	.	.
O=[N+]([O-])c1cc(C(F)(F)F)cc([N+](=O)[O-])c1NCCNC(=S)Nc1ccc(Cl)c(Cl)c1	?	-80.5	/	.	.	.
CCCCC[C@H]1CN(Cc2ccccc2)C(=O)[C@@H]1CC(=O)NCc1ccccc1	?	-51.5	?	.	.	.
CCOc1ccc2nc(SCC(=O)c3ccc(O)cc3O)sc2c1	/	.	.	.	.	.
CC[C@]12c3[nH]c4cc(-c5ccco5)ccc4c3CCN1C(=O)[C@@H](CC(=O)NCC13CC4CC(CC(C4)C1)C3)C[C@@H]2C(=O)N1CCN(C(=O)c2ccco2)CC1	?	-54	?	.	.	.
CCOC(=O)c1sc(NS(=O)(=O)c2ccccc2Cl)nc1C	.	.	.	.	.	-70
O=C(COc1ccc2cc(Br)ccc2c1)N1CCOCC1	.	.	.	.	.	.
COc1cccc(C=NNC(=O)c2ccncc2)c1O	10µM	.	.	.	.	.
CC(=O)N1CCN(CCS(=O)(=O)c2ccc(Br)cc2)CC1	.	-53	.	.	.	.
Cc1cccc(C)c1N=C1C(=O)Nc2ccccc21	.	.	.	.	.	.
CCOc1ccc(-c2nc(CSCC(=O)NCCc3ccccc3)c(C)o2)cc1	.	/	.	/	.	/
Cc1ccc(NC(=O)C(C)N=C2NS(=O)(=O)c3ccccc32)cc1F (stereo not drawn)	.	.	.	.	.	-56
COc1ccccc1NC(=O)CN1C(=O)NC(C)(C)C1=O	.	.	.	.	.	.
COc1ccc2c(c1)CCc1c(C(=O)N3CCCc4ccccc43)noc1-2	.	-52.6	.	.[7.66 µM]	.	.
CCOC(CCNC(=O)c1cc2c(=O)[nH]c3ccccc3c2s1)OCC	/	.	?	.	.	.
O=C(COc1ccccc1)N1CCN(c2ccc([N+](=O)[O-])c(N3CCCCC3)c2)CC1	.	-53	.	.	.	.
O=C(Nc1cccc(-c2csc(Nc3cccc(C(F)(F)F)c3)n2)c1)c1ccccc1	?	.	25µM	.	.	.
O=C1CN(C(=O)Cc2ccccc2)C(c2ccc(F)cc2)c2cc(Br)ccc2N1 (stereo not drawn)	?	/	?	/	.	/
O=C(N/N=C/c1cccc(O)c1)c1ccc(COc2cccc3cccnc23)cc1	/	.	.	.	.	.
Cc1cc(C)cc(C(=O)NCC(=O)NCCc2c[nH]c3ccccc23)c1	.	.	.	.	.	.
CC(C)Cc1nc2oc3c(NCC4CCCO4)ncnc3c2c2c1CCC2 (stereo not drawn)	.	.	.	.	57.8	.

Assay outcomes (PubChem)
